Among all 2,300 compounds or so, about 790 (34%) were called active. How the calls were made is not given here. The list shows a part of the results. Potency and affinity values are given separately.
assay: THP-1 cell cytotoxicity, dose response, cytotoxicity control for non-replicating M. tuberculosis project (AID 489025); details: THP-1 cell viability; series mostly up to 40 µM; viability: at the top concentration

Structure (SMILES)	viability
COc1ccc(Cl)cc1N=Cc1c(O)c2ccccc2oc1=O	103% (inactive)
COc1ccc(OC(=O)c2cc3cc(Cl)ccc3oc2=O)cc1	111% (inactive)
Cc1ccc(NC(=O)CO/N=C/c2ccc(N(C)C)cc2)cc1	86.2% (inactive)
COc1ccc(CC(=O)OCC(=O)Nc2ccc(Br)cc2)cc1	106% (inactive)
Cc1ccc(CCC(=O)Nc2ccccc2F)s1	89.1% (inactive)
O=C(Nc1nnc(-c2ccc(Br)cc2)o1)C1=COCCO1	102% (inactive)
O=C(Nc1nnc(-c2ccco2)o1)c1cccc2ccccc12	75% (inactive)
O=C(COC(=O)c1ccc([N+](=O)[O-])s1)Nc1ccc(Cl)cn1	81.6% (inactive)
O=C(Nc1ccccc1F)c1ccc(Br)o1	97.4% (inactive)
Cc1cccc(NC(=O)COc2ccc(Br)cc2)n1	107% (inactive)
O=C(Nc1nnc(-c2ccc(Br)cc2)o1)c1ccco1	96.8% (inactive)
Cc1ccccc1C(=O)Nc1nnc(-c2ccco2)o1	76.2% (inactive)
Fc1ccc(COc2ccc(-c3nnco3)cc2)cc1	100% (inactive)
Cc1ccc(C(=O)OCC(=O)N2CCCCCC2)c(O)c1	118% (inactive)
COc1ccc(-c2nc3ccc(C)cc3c(=O)o2)cc1OC	89.8% (inactive)
CC1(C)CC(=O)C(C2NCCc3ccccc32)=C(O)C1 (stereo unspecified)	109% (inactive)
C/C(CC(=O)Nc1ccc(C)c(Cl)c1)=N\NC(=O)c1ccco1	88.2% (inactive)
CCOC(=O)c1cc(COc2cc(Cl)cc(Cl)c2)on1	101% (inactive)
CCOc1ccc(NC(=O)CCC(=O)N/N=C/c2ccc([N+](=O)[O-])s2)cc1	90.2% (inactive)
Cc1nc2ccc(NC(=O)c3ccc([N+](=O)[O-])cc3[N+](=O)[O-])cc2s1	95.8% (inactive)
COc1cccc2cc(C(=O)NCc3ccc(F)cc3)c(=N)oc12	104% (inactive)
CC1Cc2cc(/C=C3/SC(=S)NC3=O)ccc2O1 (stereo unspecified)	81.9% (inactive)
CC(C)(O)C#Cc1ccc(C(=O)Nc2ccc3c(c2)OCO3)s1	88.2% (inactive)
CC(C)n1c(=S)[nH]c2ccccc2c1=O	94.6% (inactive)
O=C(Nc1ccccc1)c1ccc(Br)o1	73.2% (inactive)
CCC(C)(C)NC(=O)c1ccc(Br)o1	106% (inactive)

Structure (SMILES)	viability
CCOC(=O)COc1ccc(C(=O)NC2CCCCC2)cc1	111% (inactive)
O=C(O)c1ccccc1C(=O)NNc1ccc(F)cc1	118% (inactive)
O=C(O)c1ccccc1C(=O)NNc1ccc(Cl)cc1	120% (inactive)
COc1ccc(C(=O)NN/C(C)=C/C(=O)c2ccccc2)cc1	95.9% (inactive)
O=C(NNc1ccc([N+](=O)[O-])cc1)c1ccccc1Cl	100% (inactive)
O=C(COC(=O)C1CCCCC1)Nc1ccccc1OC(F)F	109% (inactive)
NC(=O)/C(=N\OC(=O)c1ccco1)c1nc(-c2ccc(Br)cc2)cs1	104% (inactive)
O=C(OCc1cccc(F)c1)c1ccc2c(=O)n3c(nc2c1)CCC3	98.6% (inactive)
Cc1ccc(/C=C2/C(=O)NC(=O)N(CCc3ccc(F)cc3)C2=O)s1	112% (inactive)
Cc1ccc(NC(=O)CN(C)C2CCCCC2)cc1Br	94.8% (inactive)
O=C(OCCCCN1C(=O)c2ccccc2C1=O)c1ccc(Br)o1	89.2% (inactive)
Nn1c(SCCOc2ccc(Cl)cc2)nnc1-c1cccnc1	82.1% (inactive)
Cc1ccc(CC(=O)Nc2ccc(Cl)cn2)cc1	106% (inactive)
O=C(Nc1nc2ccccc2n1CCN1CCCC1)c1ccc(Cl)cc1	79% (inactive)
Cn1[nH]c(-c2ccccc2)c(/C=N/O)c1=O	111% (inactive)
Clc1ccc(Cc2nnc(-c3cccs3)o2)cc1	104% (inactive)
c1cncc(-c2noc(CC3CCCCC3)n2)c1	97% (inactive)
CCOC(=O)C(=NCCOC)NNc1cc(Cl)ccc1Cl	92.8% (inactive)
CCOc1cccc2cc(C(=O)NCc3ccccc3)c(=N)oc12	113% (inactive)
CCc1c(C)c2ccc(OCC(=O)OC)cc2oc1=O	118% (inactive)
Cc1cccc2nc(-c3cccnc3)c(NCCC(C)C)n12	76.1% (inactive)
CSc1nn(-c2ccc(C(=O)OCC(=O)NC(=O)NC(C)C)cc2)c(=S)s1	98.3% (inactive)
CC(=O)Oc1c(-c2ccco2)oc2ccccc2c1=O	82.7% (inactive)
Cc1nc2ccc(Cl)cc2nc(C)/c1=N\O	110% (inactive)
O=c1c2c([N+](=O)[O-])cc([N+](=O)[O-])cc2sn1-c1ccc(Br)cc1	90.1% (inactive)
O=c1c2cc(Cl)ccc2nc(-c2ccccc2Cl)n1O	113% (inactive)

Structure (SMILES)	viability
O=C(Oc1cccc([N+](=O)[O-])c1)c1ccc2c(=O)n3c(nc2c1)CCC3	116% (inactive)
CCOC(=O)COn1c(-c2cccc(Cl)c2)nc2ccc([N+](=O)[O-])cc21	86.9% (inactive)
N/C(=N\OC(=O)c1cccc(Br)c1)c1ccc([N+](=O)[O-])cc1	102% (inactive)
O=[N+]([O-])c1ccc2nc(SCc3cn4cc(Cl)ccc4n3)[nH]c2c1	99.3% (inactive)
CC(=O)c1cc2c(ccc3ccccc32)oc1=O	110% (inactive)
CCOc1ncccc1C(=O)OCC(=O)N1CCc2ccccc21	95.2% (inactive)
C=C(C)C1CC=C(C)/C(=N/NC(=O)CNc2ccc(OCC)cc2)C1 (stereo unspecified)	92% (inactive)
CC(C)OC(=O)c1c2c(n3ccccc13)C(=O)c1ccccc1C2=O	83.2% (inactive)
COc1cc(C(=O)ON=C2C=C(C)C(=O)C(C)=C2)cc(OC)c1OC	71.2% (inactive)
Cc1nn2c(NCCN(C)C)c3c(nc2c1-c1ccccc1)CCCC3	71% (inactive)
COc1ccc(CCNc2cc(-c3ccccc3)nc3ncnn23)cc1	79.6% (inactive)
O=C(OCn1nnc2ccccc2c1=O)c1ccc(Br)o1	101% (inactive)
COc1cccc(C(=O)OCn2nnc3ccccc3c2=O)c1OC	88.7% (inactive)
Cc1cccc(Cn2ccc(NC(=O)c3ccc4c(c3)OCO4)n2)c1	94.6% (inactive)
Cc1ccc(NC(=O)COC(=O)CCc2c[nH]c3ccccc23)cc1[N+](=O)[O-]	97.8% (inactive)
O=C(NCCC1=CCCCC1)c1ccc(F)cc1	86.6% (inactive)
Cc1ccc(NC(=O)COCC(=O)Nc2ccc(C)cc2)cc1	121% (inactive)
Cc1ccc(NC(=O)CNc2ccc(OC(C)C)cc2)cc1	93.2% (inactive)
CSc1ccc(C(=O)C2CCCN(Cc3cc4ccccc4[nH]3)C2)cc1 (stereo unspecified)	79.9% (inactive)
COc1ccc(C(=O)C2CCCN(C(=O)c3ccc(CSC)o3)C2)cc1F (stereo unspecified)	106% (inactive)
COC(=O)c1ccccc1NC(=O)C1CC(c2ccc(F)cc2)=NO1 (stereo unspecified)	73.4% (inactive)
CC(=O)OCCN(C)c1cc(SC(C)C)c2nonc2c1[N+](=O)[O-]	102% (inactive)
CCCNC(=O)COC(=O)c1cc2c(=O)n3ccccc3nc2s1	103% (inactive)
Cc1csc(=Nc2cccnc2)n1CC1CCCCC1	80.9% (inactive)

Reference: PubChem BioAssay AID489025 (Southern Research Specialized Biocontainment Screening …, 2010)
